The text below walks through data of PubChem BioAssay AID540345 (The Scripps Research Institute Molecular Screening Center, 2011).

A number with no mark means an inactive call. The rule behind the calls is not given here.

For the assay, the system named is Phorbol Ester. Description: selectivity profile over receptors, transporters, CYPs – biochemical, Ricerca HitProfilingScreen, CYP450, set 2, selectivity assay for GPR7 antagonist project, profiling panel (AID 540345). Particulars: Ricerca radioligand binding/CYP panel, at 10 µM, active compounds read high.

The inhibition is the drop in the measured response relative to a control, in per cent. For the molecule `COc1ccc(Oc2c(Cl)cnn(C3c4ccccc4-c4ccccc43)c2=O)cc1`, the inhibition is 0%.
